Laboratory results from ChEMBL document CHEMBL1961873, “Compounds: GSK PKIS; Assays: Nanosyn kinase panel” (2012).

Legend:
[1] = biological target: Sphingosine kinase 1 (Homo sapiens) (UniProt Q9NYA1); conditions: at 1 µM;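 also: mean SPHK1 inhibition value reported from the GSK PKIS kinase panel screen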
[2] = biological target: T1, Sphingosine kinase 2 (Homo sapiens) (UniProt Q9NRA0); conditions: at 0.1 µM
T1 sequence (whole entry): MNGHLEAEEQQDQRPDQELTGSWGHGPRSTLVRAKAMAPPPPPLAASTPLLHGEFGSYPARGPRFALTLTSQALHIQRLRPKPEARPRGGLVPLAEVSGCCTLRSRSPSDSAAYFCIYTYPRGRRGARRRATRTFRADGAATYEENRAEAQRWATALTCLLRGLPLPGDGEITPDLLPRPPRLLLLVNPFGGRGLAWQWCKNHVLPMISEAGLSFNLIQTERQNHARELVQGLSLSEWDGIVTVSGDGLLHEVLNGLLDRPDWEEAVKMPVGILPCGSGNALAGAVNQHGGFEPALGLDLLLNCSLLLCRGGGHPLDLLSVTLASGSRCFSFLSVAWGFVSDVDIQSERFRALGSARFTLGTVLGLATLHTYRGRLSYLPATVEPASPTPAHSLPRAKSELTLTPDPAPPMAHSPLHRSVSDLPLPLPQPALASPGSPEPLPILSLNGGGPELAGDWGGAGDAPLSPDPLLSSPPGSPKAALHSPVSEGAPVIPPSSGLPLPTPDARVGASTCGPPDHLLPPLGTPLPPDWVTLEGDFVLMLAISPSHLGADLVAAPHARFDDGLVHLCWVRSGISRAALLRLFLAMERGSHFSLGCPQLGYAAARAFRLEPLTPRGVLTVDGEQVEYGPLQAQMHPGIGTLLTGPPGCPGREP

[3] = biological target: T1, Sphingosine kinase 2 (Homo sapiens); conditions: at 1 µM
[4] = biological target: Casein kinase II subunit alpha (Homo sapiens) (UniProt P68400); conditions: at 0.1 µM
Sequence of Casein kinase II subunit alpha (Homo sapiens) (P68400 whole entry, looked up): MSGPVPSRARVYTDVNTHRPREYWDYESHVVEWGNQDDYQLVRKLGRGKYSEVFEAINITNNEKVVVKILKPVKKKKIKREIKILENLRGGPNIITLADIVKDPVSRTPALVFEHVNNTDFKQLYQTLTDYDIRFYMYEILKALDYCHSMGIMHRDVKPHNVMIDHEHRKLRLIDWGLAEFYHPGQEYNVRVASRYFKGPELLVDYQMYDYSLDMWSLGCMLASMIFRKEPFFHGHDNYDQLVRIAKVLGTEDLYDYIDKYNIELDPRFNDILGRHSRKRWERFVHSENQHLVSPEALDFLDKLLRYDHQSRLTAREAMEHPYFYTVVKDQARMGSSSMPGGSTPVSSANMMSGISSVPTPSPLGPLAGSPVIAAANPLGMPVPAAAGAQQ

[5] = biological target: Casein kinase II subunit alpha (Homo sapiens) (UniProt P68400); conditions: at 1 µM
[6] = biological target: T2, Inhibitor of nuclear factor kappa-B kinase subunit alpha (Homo sapiens) (UniProt O15111); conditions: at 0.1 µM
T2 sequence (whole entry): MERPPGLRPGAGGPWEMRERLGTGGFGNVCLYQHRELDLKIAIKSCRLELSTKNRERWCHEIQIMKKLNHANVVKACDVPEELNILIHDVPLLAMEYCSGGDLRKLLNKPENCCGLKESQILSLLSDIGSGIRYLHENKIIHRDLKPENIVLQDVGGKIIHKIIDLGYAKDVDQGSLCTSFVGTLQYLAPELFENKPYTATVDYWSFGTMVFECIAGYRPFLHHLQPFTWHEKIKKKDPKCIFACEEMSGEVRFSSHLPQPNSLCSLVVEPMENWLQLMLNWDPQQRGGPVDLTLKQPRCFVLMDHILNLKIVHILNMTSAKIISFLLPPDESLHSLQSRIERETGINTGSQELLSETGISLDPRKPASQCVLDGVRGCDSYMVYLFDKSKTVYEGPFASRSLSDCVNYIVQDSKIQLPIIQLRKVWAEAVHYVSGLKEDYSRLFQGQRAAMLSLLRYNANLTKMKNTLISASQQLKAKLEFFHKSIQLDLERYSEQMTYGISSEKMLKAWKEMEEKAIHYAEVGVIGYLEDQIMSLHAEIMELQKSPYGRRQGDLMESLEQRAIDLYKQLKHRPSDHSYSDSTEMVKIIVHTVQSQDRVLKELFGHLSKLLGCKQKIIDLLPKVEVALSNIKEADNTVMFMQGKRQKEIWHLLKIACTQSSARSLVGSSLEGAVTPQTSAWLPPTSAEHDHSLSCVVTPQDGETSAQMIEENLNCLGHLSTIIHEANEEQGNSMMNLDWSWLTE

[7] = biological target: T2, Inhibitor of nuclear factor kappa-B kinase subunit alpha (Homo sapiens); conditions: at 1 µM
[8] = biological target: T3, Inhibitor of nuclear factor kappa-B kinase subunit beta (Homo sapiens) (UniProt O14920); conditions: at 0.1 µM
T3 sequence (whole entry): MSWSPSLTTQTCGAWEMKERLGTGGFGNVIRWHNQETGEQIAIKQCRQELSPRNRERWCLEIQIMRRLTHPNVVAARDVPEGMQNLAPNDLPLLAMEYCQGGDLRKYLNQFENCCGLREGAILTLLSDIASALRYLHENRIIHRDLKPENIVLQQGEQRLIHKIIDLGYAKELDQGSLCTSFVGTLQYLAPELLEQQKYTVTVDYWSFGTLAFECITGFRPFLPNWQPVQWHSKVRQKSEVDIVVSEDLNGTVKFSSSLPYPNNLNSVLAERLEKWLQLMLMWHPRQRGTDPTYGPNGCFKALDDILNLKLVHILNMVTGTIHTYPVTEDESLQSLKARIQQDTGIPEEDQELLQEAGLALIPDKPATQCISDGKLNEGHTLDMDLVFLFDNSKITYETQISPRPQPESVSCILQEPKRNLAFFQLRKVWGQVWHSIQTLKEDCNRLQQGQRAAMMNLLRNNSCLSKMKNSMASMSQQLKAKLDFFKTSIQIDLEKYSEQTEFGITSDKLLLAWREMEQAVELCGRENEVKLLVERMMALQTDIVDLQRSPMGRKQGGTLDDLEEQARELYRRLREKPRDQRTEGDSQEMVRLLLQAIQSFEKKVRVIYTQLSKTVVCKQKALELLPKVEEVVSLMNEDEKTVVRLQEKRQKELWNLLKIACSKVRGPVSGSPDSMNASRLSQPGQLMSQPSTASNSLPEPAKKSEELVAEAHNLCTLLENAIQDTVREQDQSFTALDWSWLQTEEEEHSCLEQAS

[9] = biological target: T3, Inhibitor of nuclear factor kappa-B kinase subunit beta (Homo sapiens); conditions: at 1 µM
[10] = biological target: T4, Inhibitor of nuclear factor kappa-B kinase subunit epsilon (Homo sapiens) (UniProt Q14164); conditions: at 0.1 µM
T4 sequence (whole entry): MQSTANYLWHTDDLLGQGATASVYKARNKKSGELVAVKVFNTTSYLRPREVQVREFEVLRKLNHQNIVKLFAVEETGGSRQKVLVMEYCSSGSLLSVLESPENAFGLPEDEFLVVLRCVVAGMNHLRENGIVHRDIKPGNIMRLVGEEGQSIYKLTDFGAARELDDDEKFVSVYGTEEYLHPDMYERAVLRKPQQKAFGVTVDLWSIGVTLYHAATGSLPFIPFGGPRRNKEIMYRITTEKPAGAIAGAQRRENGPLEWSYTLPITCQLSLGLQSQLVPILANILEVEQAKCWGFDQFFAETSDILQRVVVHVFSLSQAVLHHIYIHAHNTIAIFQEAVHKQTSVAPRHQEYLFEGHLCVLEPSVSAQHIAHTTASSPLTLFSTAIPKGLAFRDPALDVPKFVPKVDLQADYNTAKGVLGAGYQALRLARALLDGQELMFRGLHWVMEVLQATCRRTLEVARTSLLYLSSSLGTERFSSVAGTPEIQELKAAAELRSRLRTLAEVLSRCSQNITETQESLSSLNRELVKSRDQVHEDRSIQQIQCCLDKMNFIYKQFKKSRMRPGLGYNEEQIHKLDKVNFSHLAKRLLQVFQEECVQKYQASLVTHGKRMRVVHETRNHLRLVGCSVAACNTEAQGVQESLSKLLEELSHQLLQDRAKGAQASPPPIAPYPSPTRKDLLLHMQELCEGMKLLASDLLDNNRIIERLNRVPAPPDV

[11] = biological target: T4, Inhibitor of nuclear factor kappa-B kinase subunit epsilon (Homo sapiens); conditions: at 1 µM
[12] = biological target: T5, Serine/threonine-protein kinase Nek1 (Homo sapiens) (UniProt Q96PY6); conditions: at 0.1 µM
T5 sequence (whole entry): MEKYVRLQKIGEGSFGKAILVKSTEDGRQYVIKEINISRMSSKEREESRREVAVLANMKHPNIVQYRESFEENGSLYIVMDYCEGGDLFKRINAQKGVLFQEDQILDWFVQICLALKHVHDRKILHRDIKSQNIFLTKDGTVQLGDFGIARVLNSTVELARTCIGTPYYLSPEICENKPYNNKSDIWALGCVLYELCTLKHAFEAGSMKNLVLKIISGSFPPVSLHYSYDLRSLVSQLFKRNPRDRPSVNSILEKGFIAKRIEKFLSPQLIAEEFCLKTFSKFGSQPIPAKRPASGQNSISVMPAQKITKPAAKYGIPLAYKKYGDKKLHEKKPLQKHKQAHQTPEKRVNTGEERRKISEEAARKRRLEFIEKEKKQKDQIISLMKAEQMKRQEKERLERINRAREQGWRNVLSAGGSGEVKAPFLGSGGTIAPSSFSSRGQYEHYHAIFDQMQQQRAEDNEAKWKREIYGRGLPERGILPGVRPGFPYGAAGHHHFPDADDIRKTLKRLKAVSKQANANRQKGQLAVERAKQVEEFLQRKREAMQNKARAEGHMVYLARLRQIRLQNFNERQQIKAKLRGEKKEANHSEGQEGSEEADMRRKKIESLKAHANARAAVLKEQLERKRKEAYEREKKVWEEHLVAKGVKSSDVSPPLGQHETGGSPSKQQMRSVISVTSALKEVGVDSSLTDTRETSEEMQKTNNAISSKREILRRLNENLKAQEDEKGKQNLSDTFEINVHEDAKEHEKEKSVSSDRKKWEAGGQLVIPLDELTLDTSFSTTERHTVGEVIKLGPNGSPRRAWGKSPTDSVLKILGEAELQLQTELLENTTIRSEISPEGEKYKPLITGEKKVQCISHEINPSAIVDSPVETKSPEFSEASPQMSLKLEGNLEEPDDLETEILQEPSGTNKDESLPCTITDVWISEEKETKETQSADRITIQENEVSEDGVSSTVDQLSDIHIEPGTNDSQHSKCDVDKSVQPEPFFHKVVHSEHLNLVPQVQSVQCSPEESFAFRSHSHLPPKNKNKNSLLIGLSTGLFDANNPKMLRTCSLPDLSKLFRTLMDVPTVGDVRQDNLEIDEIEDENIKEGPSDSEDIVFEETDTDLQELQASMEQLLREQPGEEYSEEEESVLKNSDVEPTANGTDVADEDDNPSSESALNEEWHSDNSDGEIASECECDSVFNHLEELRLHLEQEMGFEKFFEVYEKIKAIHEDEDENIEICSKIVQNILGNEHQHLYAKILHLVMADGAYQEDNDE

[13] = biological target: T5, Serine/threonine-protein kinase Nek1 (Homo sapiens); conditions: at 1 µM
[14] = biological target: T6, Serine/threonine-protein kinase Nek2 (Homo sapiens) (UniProt P51955); conditions: at 0.1 µM
T6 sequence (whole entry): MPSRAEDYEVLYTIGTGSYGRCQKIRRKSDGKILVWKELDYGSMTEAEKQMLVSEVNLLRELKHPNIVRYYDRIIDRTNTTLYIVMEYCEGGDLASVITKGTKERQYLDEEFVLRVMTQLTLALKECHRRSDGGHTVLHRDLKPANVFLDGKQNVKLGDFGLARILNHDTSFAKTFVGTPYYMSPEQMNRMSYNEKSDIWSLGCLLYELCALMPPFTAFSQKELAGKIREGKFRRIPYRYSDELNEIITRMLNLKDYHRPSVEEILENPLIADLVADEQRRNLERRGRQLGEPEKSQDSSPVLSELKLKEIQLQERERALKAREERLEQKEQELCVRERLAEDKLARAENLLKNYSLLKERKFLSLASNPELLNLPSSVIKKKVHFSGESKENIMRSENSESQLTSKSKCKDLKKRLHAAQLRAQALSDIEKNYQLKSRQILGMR

[15] = biological target: T6, Serine/threonine-protein kinase Nek2 (Homo sapiens); conditions: at 1 µM
[16] = biological target: Serine/threonine-protein kinase Nek6 (Homo sapiens) (UniProt Q9HC98); conditions: at 0.1 µM
Sequence of Serine/threonine-protein kinase Nek6 (Homo sapiens) (Q9HC98 whole entry): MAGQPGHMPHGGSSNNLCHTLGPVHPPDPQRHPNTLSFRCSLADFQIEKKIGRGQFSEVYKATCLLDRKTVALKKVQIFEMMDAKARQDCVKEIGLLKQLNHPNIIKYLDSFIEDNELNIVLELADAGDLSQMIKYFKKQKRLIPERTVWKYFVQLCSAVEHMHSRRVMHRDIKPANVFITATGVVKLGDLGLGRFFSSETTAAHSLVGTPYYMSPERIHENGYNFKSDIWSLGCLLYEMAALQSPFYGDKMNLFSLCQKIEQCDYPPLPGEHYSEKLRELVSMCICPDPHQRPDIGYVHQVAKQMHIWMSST

[17] = biological target: Serine/threonine-protein kinase Nek6 (Homo sapiens) (UniProt Q9HC98); conditions: at 1 µM
[18] = biological target: Serine/threonine-protein kinase Nek7 (Homo sapiens) (UniProt Q8TDX7); conditions: at 0.1 µM
Sequence of Serine/threonine-protein kinase Nek7 (Homo sapiens) (Q8TDX7 whole entry, looked up): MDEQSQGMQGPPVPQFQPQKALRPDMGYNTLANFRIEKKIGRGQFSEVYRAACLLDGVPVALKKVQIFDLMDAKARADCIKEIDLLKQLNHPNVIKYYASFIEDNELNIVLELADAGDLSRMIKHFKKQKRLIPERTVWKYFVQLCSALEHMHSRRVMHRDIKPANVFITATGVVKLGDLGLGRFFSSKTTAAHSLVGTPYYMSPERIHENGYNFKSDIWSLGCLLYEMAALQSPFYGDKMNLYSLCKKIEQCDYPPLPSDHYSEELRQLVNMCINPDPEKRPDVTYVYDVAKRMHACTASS

[19] = biological target: Serine/threonine-protein kinase Nek7 (Homo sapiens) (UniProt Q8TDX7); conditions: at 1 µM
[20] = biological target: T7, Serine/threonine-protein kinase Nek9 (Homo sapiens) (UniProt Q8TD19); conditions: at 0.1 µM;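 also: reported value is the mean percent inhibition of NEK9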
T7 sequence (whole entry): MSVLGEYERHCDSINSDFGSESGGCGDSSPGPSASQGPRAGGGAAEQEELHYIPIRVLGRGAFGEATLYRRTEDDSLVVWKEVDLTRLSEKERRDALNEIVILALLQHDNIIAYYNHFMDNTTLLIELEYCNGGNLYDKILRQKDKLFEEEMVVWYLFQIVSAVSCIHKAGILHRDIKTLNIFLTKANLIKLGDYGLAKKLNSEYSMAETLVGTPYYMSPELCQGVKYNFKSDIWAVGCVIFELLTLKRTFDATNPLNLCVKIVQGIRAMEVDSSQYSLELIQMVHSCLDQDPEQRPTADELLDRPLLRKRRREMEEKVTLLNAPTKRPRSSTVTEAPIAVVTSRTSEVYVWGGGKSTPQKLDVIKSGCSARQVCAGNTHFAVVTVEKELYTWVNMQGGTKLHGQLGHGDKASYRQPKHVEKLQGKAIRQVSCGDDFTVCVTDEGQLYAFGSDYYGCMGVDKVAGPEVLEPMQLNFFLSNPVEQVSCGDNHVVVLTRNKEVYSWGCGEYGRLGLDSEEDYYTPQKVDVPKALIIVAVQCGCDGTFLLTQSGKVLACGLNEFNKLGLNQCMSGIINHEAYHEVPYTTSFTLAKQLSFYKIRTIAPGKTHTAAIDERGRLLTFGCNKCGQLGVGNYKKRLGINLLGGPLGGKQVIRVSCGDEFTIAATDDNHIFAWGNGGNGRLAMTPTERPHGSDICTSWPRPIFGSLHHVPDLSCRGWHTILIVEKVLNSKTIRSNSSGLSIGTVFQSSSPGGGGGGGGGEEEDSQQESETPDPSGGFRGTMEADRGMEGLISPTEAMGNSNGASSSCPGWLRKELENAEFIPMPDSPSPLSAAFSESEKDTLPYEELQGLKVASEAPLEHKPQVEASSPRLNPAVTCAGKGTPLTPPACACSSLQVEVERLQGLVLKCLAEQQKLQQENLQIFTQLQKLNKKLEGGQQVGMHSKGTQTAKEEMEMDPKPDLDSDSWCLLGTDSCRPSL

Sequence of Sphingosine kinase 1 (Homo sapiens) (Q9NYA1 whole entry): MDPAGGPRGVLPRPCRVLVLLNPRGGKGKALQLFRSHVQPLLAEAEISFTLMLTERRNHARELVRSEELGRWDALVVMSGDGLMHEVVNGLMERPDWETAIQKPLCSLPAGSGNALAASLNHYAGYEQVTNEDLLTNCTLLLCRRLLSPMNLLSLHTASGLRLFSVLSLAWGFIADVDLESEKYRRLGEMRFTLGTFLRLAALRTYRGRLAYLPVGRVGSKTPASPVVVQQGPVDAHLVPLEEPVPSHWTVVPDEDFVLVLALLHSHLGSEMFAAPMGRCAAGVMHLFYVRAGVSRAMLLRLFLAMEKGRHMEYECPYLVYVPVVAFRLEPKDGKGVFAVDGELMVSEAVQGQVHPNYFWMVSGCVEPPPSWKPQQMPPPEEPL

SMILES	inhibition [1] [%]	inhibition [2] [%]	inhibition [3] [%]	inhibition [4] [%]	inhibition [5] [%]	inhibition [6] [%]	inhibition [7] [%]	inhibition [8] [%]	inhibition [9] [%]	inhibition [10] [%]	inhibition [11] [%]	inhibition [12] [%]	inhibition [13] [%]	inhibition [14] [%]	inhibition [15] [%]	inhibition [16] [%]	inhibition [17] [%]	inhibition [18] [%]	inhibition [19] [%]	inhibition [20] [%]
COC(=O)Nc1nc2ccc(Oc3ccc(NC(=O)Nc4cc(C(F)(F)F)ccc4F)cc3)cc2s1	-3.33	0.51	-0.44	-0.3	1.75	4.91	-0.96	3.58	-1.14	-0.11	-1.19	1.14	1.38	-0.09	0.69	-1.08	-4.58	1.35	0.53	-1.57
CCCNc1cccc(-n2ncc3c(N/N=C/c4ccncc4)ncnc32)c1	-3.91	-0.44	1.31	1.7	14.1	5.25	0.68	0.62	3.19	5.27	13.4	0.28	7.87	-1.07	0.85	4.08	2.63	-1.02	-0.91	1.01
